Values joined by “and” are separate entries in the source; they are usually repeats but may differ in a detail not shown here. Identical values can stand only once. Hit rate of the full screen: of about 5,500 compounds, about 2,000 (36%) were called active. About 18% were inconclusive and are not listed. Rule as the data show it: active = normalized growth mostly below about 0.91 (no sharp cut-off); inconclusive = no clear call, values can overlap the other calls; inactive = mostly above about 0.92. The list shows a part of the results.
Assay: chemical genetic growth profiling, strain panel (AID 1159580);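 also: tested at 20 µM; growth read once vehicle control cultures reached saturation at 30 °C; 1 = growth at the plate median or of vehicle wells; lower values mean less growth of the strain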
Conditions: growth OD

Measured: normalized growth

CN(C)CCCN1c2ccccc2CCc2ccccc21
inactive: S. cerevisiae deletion strains, locus YJR075W, strain HOC1, stronger effect = lower value 0.97 | S. cerevisiae deletion strains, locus YKL009W, strain mrt4, stronger effect = lower value 0.992 | S. cerevisiae deletion strains, locus YKL068W, stronger effect = lower value 0.992 | S. cerevisiae deletion strains, locus YKL085W, strain MDH1 (second series), stronger effect = lower value 0.987 | S. cerevisiae deletion strains, locus YKL085W, strain MDH1, stronger effect = lower value 0.987 | S. cerevisiae deletion strains, locus YKL160W, strain elf1, stronger effect = lower value 1 | S. cerevisiae deletion strains, locus YKR001C, strain vps1, stronger effect = lower value 0.988 | S. cerevisiae deletion strains, locus YKR026C, strain gcn3, stronger effect = lower value 1.01 | S. cerevisiae deletion strains, locus YKR091W, strain srl3, stronger effect = lower value 1.01 | S. cerevisiae deletion strains, locus YLL001W, strain dnm1, stronger effect = lower value 0.994 | S. cerevisiae deletion strains, locus YLL026W, stronger effect = lower value 0.999 | S. cerevisiae deletion strains, locus YLL041C, strain sdh2, stronger effect = lower value 1.01 | S. cerevisiae deletion strains, locus YLR027C, strain aat2, stronger effect = lower value 1 | S. cerevisiae deletion strains, locus YLR039C, strain RIC1, stronger effect = lower value 1.15 | S. cerevisiae deletion strains, locus YLR058C, strain SHM2, stronger effect = lower value 1 | S. cerevisiae deletion strains, locus YLR102C, strain apc9, stronger effect = lower value 0.984 | S. cerevisiae deletion strains, locus YLR113W, strain HOG1, stronger effect = lower value 1.01 | S. cerevisiae deletion strains, locus YLR221C, strain rsa3, stronger effect = lower value 0.98 | S. cerevisiae deletion strains, locus YLR258W, strain gsy2, stronger effect = lower value 0.989 | S. cerevisiae deletion strains, locus YLR262C, strain YPT6 (second series), stronger effect = lower value 1.04 | S. cerevisiae deletion strains, locus YLR262C, strain YPT6, stronger effect = lower value 1.25 | S. cerevisiae deletion strains, locus YLR268W, strain sec22, stronger effect = lower value 0.994 | S. cerevisiae deletion strains, locus YLR320W, strain mms22, stronger effect = lower value 0.991 | S. cerevisiae deletion strains, locus YLR330W, strain CHS5, stronger effect = lower value 1.01 | S. cerevisiae deletion strains, locus YLR342W, strain FKS1 (second series), stronger effect = lower value 0.997 | S. cerevisiae deletion strains, locus YLR342W, strain FKS1, stronger effect = lower value 1 | S. cerevisiae deletion strains, locus YLR357W, strain rsc2, stronger effect = lower value 1.01 | S. cerevisiae deletion strains, locus YLR370C, strain arc18, stronger effect = lower value 1.01 | S. cerevisiae deletion strains, locus YLR371W, strain rom2, stronger effect = lower value 0.987 | S. cerevisiae deletion strains, locus YLR384C, strain iki3, stronger effect = lower value 1.01 | S. cerevisiae deletion strains, locus YLR418C, strain cdc73, stronger effect = lower value 0.956 | S. cerevisiae deletion strains, locus YML016C, strain PPZ1, stronger effect = lower value 1.01 | S. cerevisiae deletion strains, locus YML032C, strain rad52, stronger effect = lower value 0.996 | S. cerevisiae deletion strains, locus YML120C, strain ndi1, stronger effect = lower value 0.992 | S. cerevisiae deletion strains, locus YML124C, strain tub3, stronger effect = lower value 0.996 | S. cerevisiae deletion strains, locus YMR058W, strain fet3, stronger effect = lower value 1.01 | S. cerevisiae deletion strains, locus YMR078C, strain ctf18, stronger effect = lower value 0.985 | S. cerevisiae deletion strains, locus YMR125W, strain sto1, stronger effect = lower value 1.01 | S. cerevisiae deletion strains, locus YMR129W, stronger effect = lower value 1 | S. cerevisiae deletion strains, locus YMR205C, strain PFK2, stronger effect = lower value 0.998 | S. cerevisiae deletion strains, locus YMR223W, strain ubp8, stronger effect = lower value 0.962 | S. cerevisiae deletion strains, locus YMR231W, strain pep5, stronger effect = lower value 0.998 | S. cerevisiae deletion strains, locus YMR263W, strain SAP30, stronger effect = lower value 1 | S. cerevisiae deletion strains, locus YMR307W, strain GAS1, stronger effect = lower value 1.09 and 0.988 | S. cerevisiae deletion strains, locus YNL067W, strain RPL9B, stronger effect = lower value 1 | S. cerevisiae deletion strains, locus YNL071W, strain lat1, stronger effect = lower value 1 | S. cerevisiae deletion strains, locus YNL128W, strain TEP1, stronger effect = lower value 1 | S. cerevisiae deletion strains, locus YNL153C, strain GIM3, stronger effect = lower value 1.01 | S. cerevisiae deletion strains, locus YNL175C, strain NOP13, stronger effect = lower value 1 | S. cerevisiae deletion strains, locus YNL183C, strain NPR1, stronger effect = lower value 0.942 | S. cerevisiae deletion strains, locus YNL197C, strain WHI3, stronger effect = lower value 1 | S. cerevisiae deletion strains, locus YNL209W, strain ssb2, stronger effect = lower value 1.03 | S. cerevisiae deletion strains, locus YNL224C, strain SQS1, stronger effect = lower value 1.05 | S. cerevisiae deletion strains, locus YNL233W, strain BNI4, stronger effect = lower value 1.01 | S. cerevisiae deletion strains, locus YNL248C, strain rpa49, stronger effect = lower value 0.988 | S. cerevisiae deletion strains, locus YNL250W, strain rad50, stronger effect = lower value 0.987 | S. cerevisiae deletion strains, locus YNL271C, strain bni1, stronger effect = lower value 0.993 | S. cerevisiae deletion strains, locus YNL298W, strain CLA4, stronger effect = lower value 1 | S. cerevisiae deletion strains, locus YNL307C, strain MCK1, stronger effect = lower value 0.982 | S. cerevisiae deletion strains, locus YNL322C, strain KRE1 (second series), stronger effect = lower value 0.997 | S. cerevisiae deletion strains, locus YNL322C, strain KRE1, stronger effect = lower value 1 and 0.979 | S. cerevisiae deletion strains, locus YNR049C, strain mso1, stronger effect = lower value 1.03 | S. cerevisiae deletion strains, locus YNR052C, strain pop2, stronger effect = lower value 0.978 | S. cerevisiae deletion strains, locus YOL006C, strain TOP1, stronger effect = lower value 0.946 | S. cerevisiae deletion strains, locus YOL012C, strain htz1 0.613 | S. cerevisiae deletion strains, locus YOL147C, strain pex11, stronger effect = lower value 0.994 | S. cerevisiae deletion strains, locus YOR001W, strain rrp6, stronger effect = lower value 1 | S. cerevisiae deletion strains, locus YOR061W, strain CKA2, stronger effect = lower value 1.01 | S. cerevisiae deletion strains, locus YOR069W, strain VPS5, stronger effect = lower value 1 | S. cerevisiae deletion strains, locus YOR070C, strain gyp1, stronger effect = lower value 1 | S. cerevisiae deletion strains, locus YOR080W, strain dia2, stronger effect = lower value 0.995 | S. cerevisiae deletion strains, locus YOR083W, strain WHI5 (second series), stronger effect = lower value 1.07 | S. cerevisiae deletion strains, locus YOR083W, strain WHI5, stronger effect = lower value 0.995 | S. cerevisiae deletion strains, locus YOR106W, strain vam3, stronger effect = lower value 0.997 | S. cerevisiae deletion strains, locus YOR136W, strain idh2, stronger effect = lower value 0.999 | S. cerevisiae deletion strains, locus YOR144C, strain elg1, stronger effect = lower value 0.992 | S. cerevisiae deletion strains, locus YOR184W, strain ser1, stronger effect = lower value 1.02 | S. cerevisiae deletion strains, locus YOR231W, strain MKK1, stronger effect = lower value 0.975 | S. cerevisiae deletion strains, locus YOR265W, strain rbl2, stronger effect = lower value 1.01 | S. cerevisiae deletion strains, locus YOR270C, strain vph1, stronger effect = lower value 0.932 | S. cerevisiae deletion strains, locus YOR290C, strain snf2, stronger effect = lower value 1 | S. cerevisiae deletion strains, locus YOR316C, strain cot1, stronger effect = lower value 0.993 | S. cerevisiae deletion strains, locus YPL051W, strain arl3, stronger effect = lower value 0.992 | S. cerevisiae deletion strains, locus YPL055C, strain LGE1, stronger effect = lower value 0.99 and 0.992 | S. cerevisiae deletion strains, locus YPL078C, strain atp4, stronger effect = lower value 1.01 | S. cerevisiae deletion strains, locus YPL106C, strain sse1, stronger effect = lower value 0.996 | S. cerevisiae deletion strains, locus YPL240C, strain hsp82, stronger effect = lower value 1 | S. cerevisiae deletion strains, locus YPL241C, strain CIN2, stronger effect = lower value 1.01 | S. cerevisiae deletion strains, locus YPL256C, strain CLN2, stronger effect = lower value 0.972 | S. cerevisiae deletion strains, locus YPR119W, strain clb2, stronger effect = lower value 0.99 | S. cerevisiae deletion strains, locus YPR141C, strain kar3, stronger effect = lower value 0.993 | S. cerevisiae deletion strains, locus YPR163C, strain tif3, stronger effect = lower value 0.982 | S. cerevisiae deletion strains, locus YPR167C, strain met16, stronger effect = lower value 0.989 | S. cerevisiae deletion strains, strain wtn01, stronger effect = lower value 0.988 | S. cerevisiae strains, strain wild type, stronger effect = lower value 1.01

Source: PubChem BioAssay AID1159580 (chemical genetic matrix, 2015)
